About 1,900 (0.58%) of roughly 330,000 compounds were called active. About 4% were inconclusive and are not listed. Only a sample is shown. Results with a measured potency or affinity are listed apart. Unmarked numbers belong to inactive results. Rule as the data show it: inconclusive = inhibition above about 70% without an active follow-up result; inactive = below that.

A short description of the assay: M. tuberculosis growth inhibition, HTS (AID 449762).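 Also: bacterial growth assessed after seven days of incubation.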 To be noted: M. tuberculosis H37Rv growth inhibition, 7H9 media; at 25 µM; active compounds read high.
Turning to `CC(C)CC1Nc2ccc(C(=O)NCCCN3CCOCC3)cc2NC1=O` (configuration not stated), the inhibition is 7.57%.

On to `N#Cc1c(-c2ccc(Cl)cc2)ccn2nc(CCC(=O)O)nc12`, for which the inhibition was 0.53%.

In the case of `CCc1nc2c(C#N)c(-c3ccc(Cl)cc3)ccn2n1`, the inhibition was -11.1%.

In the case of `O=C(COC(=O)CNC(=O)c1cccc(OC(F)F)c1)NCc1ccc2c(c1)OCO2`, the inhibition was 7.07%.

As for `Cc1ccc(NC(=O)c2cccc(-n3cnnn3)c2)cc1Cl`, the inhibition was 4.03%.

Consider `CCN1CC(CN(C)Cc2nc(Cc3ccccc3)no2)CC1=O` (configuration not stated), for which the inhibition is 3.14%.

For the compound `O=C1c2ccccc2S(=O)(=O)c2cc(C(=O)N3CCN(c4ccc(Cl)cn4)CC3)ccc21`, the inhibition is 14%.

Take `O=C1c2ccccc2S(=O)(=O)c2cc(C(=O)N3CCN(c4ccccc4)CC3)ccc21`: the inhibition was 4.82%.

For the compound `O=C(OCC(=O)N1CCCc2ccccc21)c1cccnc1Cl`, the inhibition was 0.07%.

As for `COC(=O)N/N=C/c1ccccc1`, the inhibition was -2.71%.

For the compound `COC(=O)N/N=C/c1ccccc1Cl`, the inhibition is -1.15%.

For `COc1ccc(NC(=O)CSc2ccccc2)cc1S(=O)(=O)N1CCOCC1`, the inhibition is 9.25%.

Regarding `CC(Nc1cc(N2CCN(C(=O)C(C)(C)C)CC2)ccc1[N+](=O)[O-])c1ccccc1` (configuration not stated), the inhibition is 6.58%.

Turning to `CCCCc1nnc(NC(=O)c2ccc(N3CCCC3=O)cc2)s1`, the inhibition is 0.88%.

Turning to `CCOc1ccc(Nc2cc(C)nc(N3CCOCC3)n2)cc1`, the inhibition was -6.87%.

As to `Cc1cc(NCCO)nc(-n2nc(C)cc2C)n1`, the inhibition is 1.56%.

As for `Cc1occc1C(=O)Nc1nnc(C(F)(F)F)s1`, the inhibition is -11.4%.

With `C(#Cc1ccc2c(c1)COc1c3ccccc3nn1-2)c1ccccc1`, the inhibition is -2.59%.

Take `C#Cc1ccc2c(c1)COc1c3ccccc3nn1-2`: the inhibition is 26.7%.

On to `COc1ccc(C(CNC(=O)Nc2ccc(Cl)cc2)N2CCN(C)CC2)cc1` (configuration not stated), for which the inhibition is 6.3%.

As to `COc1cccc(NC(=O)[C@@H]2CCCN2C(=O)C2CCN(S(=O)(=O)c3ccc(C)cc3)CC2)c1`, the inhibition is -6.02%.

As for `CCNc1nc(NC(C)(C)C)nc(N2CCCC2)n1`, the inhibition is 12.8%.

On to `CC(C)(C)Nc1nc(N2CCCC2)nc(N2CCCC2)n1`, for which the inhibition is 8.96%.

Consider `O=C(COc1ccccc1Br)c1ccc2c(c1)OCO2`, for which the inhibition is -8.06%.

In the case of `CC/C(=N\NC(=S)Nc1cccc(C)c1)c1ccccc1`, the inhibition was 4.58%.

`C/C(=N\NC(=S)Nc1cccc(C)c1)c1cc2ccccc2o1`: the inhibition was 67.2%.

With `Cc1ccc2cc(C)c3nnc(SCC(=O)N4CCN(C(=O)c5ccco5)CC4)n3c2c1`, the inhibition was -3.44%.

Source of the values: PubChem BioAssay AID449762 (Southern Research Specialized Biocontainment Screening …, 2010).
